From PubChem BioAssay (NCATS)
Inconclusive results are not listed. Values without a mark were called inactive. The source made the active and inactive calls. Calls come from the whole dose curve; as a rule, active = well fitted cell-killing curve with a large enough effect; inconclusive = small, poorly fitted or top-dose-only effect; inactive = flat fitted curve, though single readings scatter. Peptide text beside a SMILES is read from it.

Assay: Cell Viability - LYMP2-010 (AID 981); note: nearly all actives have a fitted effect of over 55% in size
Conditions: LYMP2-010 lymphoblastoid cell viability, qHTS; series mostly up to 92.2 µM; activity, negative = cytotoxicity: at the top concentration
Source text: NIH Chemical Genomics Center [NCGC]
NIH Molecular Libraries Screening Centers Network [MLSCN]
National Institutes of Environmental Health Sciences [NIEHS]
National Toxicology Program [NTP]
We have developed a 1536-well cell-based assay for quantitative high throughput screening (qHTS) against a number of cell lines to determine in vitro cytotoxicity of small molecules. This particular assay uses a human lymphoblastoid cell line (LYMP2-010) purchased from Coriell Institute for Medical Research.
NCGC Assay Protocol Summary:
The CellTiter-Glo luminescent cell viability assay (Promega) is a homogeneous method to measure the number of viable cells in culture. The end point readout of this assay is based on quantitation of intracellular ATP, an indicator of metabolic activity, using the luciferase reaction. Luciferase catalyzes the oxidation of beetle Luciferin to oxyluciferin and light in the presence of ATP. The luminescent signal is proportional to amount of ATP present.
Using the CellTiter-Glo luminescent cell viability assay, the amount of cellular ATP was measured in the lymphoblastoid cell line with complete culture medium following compound treatment for 24 hours. The assay was performed in opaque white Kalypsys 1536-well plates. In the screen, tetraoctylammonium bromide was used as positive control. Library compounds were measured for their ability to cause acute toxicity in the cell line, as reflected by a decrease in intracellular ATP levels, in a concentration-dependent manner. […] AC50 values were determined from concentration-response data modeled with the standard Hill equation.
qHTS protocol for CellTiter Glo lymphoblastoid cellular assay
[Step] [Parameter] [Value] [Description]
1. Reagent; 5 uL; 2500 lymphoblastoid cells/well
2. Time; 5 hr; 37 C incubation
4. Controls; 23 nL; Tetraoctylammonium bromide 6.4pM to 92 uM
5. Time; 24 hr; 37 C incubation
6. Reagent; 5 uL; CellTiter Glo reagent
7. Time; 30 min; Room Temperature
8. Detection; Luminescence; Viewlux plate reader
Keywords: cell viability, cytotoxicity, lymphoblastoid cell line, luminescence, NTPHTS, NTPHTS_NCGC, NIEHS, DSSTox, MLSMR, MLSCN, NIH Roadmap, qHTS, NCGC
% is set by controls: 0 for no effect and ±100 for the full control effect; potency is the fitted concentration of half-maximal effect.

SMILES	activity, negative = cytotoxicity [%]	Potency
CCCc1cc(=O)[nH]c(=S)[nH]1	4.32	–
CS(=O)(=O)OCCCCOS(C)(=O)=O	–	inactive
COC(=O)[C@H](Cc1ccccc1)NC(=O)[C@@H](N)CC(=O)O (H-Asp-Phe-OMe)	-3.53	–
c1ccc2[nH]c(-c3cscn3)nc2c1	-13.9	–
NS(=O)(=O)c1cc(C(=O)O)c(NCc2ccco2)cc1Cl	-5.5	–
Nc1ccc(S(N)(=O)=O)cc1	-9.59	–
CN(C)c1ccc2nc3ccc(=[N+](C)C)cc-3sc2c1	–	6.31 µM (active)
CC(=O)Nc1ccc(O)cc1	-3.22	–
Cc1ccc(C)c(OCCCC(C)(C)C(=O)O)c1	-3.39	–
COc1c2occc2cc2ccc(=O)oc12	-4.84	–
CCCCC(CC)COC(=O)C(C#N)=C(c1ccccc1)c1ccccc1 (stereo unspecified)	-25	–
